Active and inactive are the calls of the source. Unless noted, the rule behind the calls is not given here.

The nature of one assay: Pseudomonas biofilm growth suppression – PAO1 strain, BacTiter-Glo luminescence, LB-PBS, primary screen (AID 1144). Conditions: P. aeruginosa PAO1 biofilm, 12 h, higher = more signal.
Consider `CO[C@@H]1COC(=O)[C@H](C)NC(=O)[C@@H](C)COC(=O)CCC[C@H]1C`, for which the z-score was 0.019 (inactive).
With `CC(C)c1ccc(NN2C(C(O)c3ccc4c(c3)OCO4)C=CC3C(=O)N(c4ccccc4)C(=O)C32)cc1` (stereo unspecified), the z-score is -0.505 (inactive).
Take `CCOC(=O)[C@H](Cc1ccccc1)NC(=O)CCC1CC(OC(=O)NCc2ccc3c(c2)OCO3)CC2(CCCC(COC(=O)NCc3ccccc3)O2)O1` (stereo partly specified): the z-score was -0.971 (inactive).
`CC(C)(C)OC(=O)CC[C@]1(C(=O)NCc2ccccc2)N=C(c2ccc(OCCCO)cc2)O[C@H]1c1ccccc1`: the z-score was -1.77 (inactive).
`Cc1ccc(C2CC=C(C(=O)O)CN2S(=O)(=O)c2ccc(C)cc2)cc1` (stereo unspecified): the z-score was -0.119 (inactive).
The same measure, in the same setting: the same measure for `CC[C@@H](c1ccccc1)n1c(=O)n2n(c1=O)[C@H]1[C@H](O)[C@@H]3O[C@@H]3C(=NOCC=C(C)CCC=C(C)C)[C@H]1CC2`: 0.0433 (inactive); for `CC(CCC(=O)OC[C@H]1O[C@H](C#Cc2ccccc2)C=C[C@@H]1Oc1ccc(C)cc1)=NOC[C@@H](O)COCc1ccco1`: -0.128 (inactive).

The next assay in a line: basal CRE-LacZ reporter activity in PC12 – cell-based, unstimulated, primary screen (AID 1145). Conditions: no forskolin, luminescence, 4.5 h, higher = more signal, called active from +8 up or from −8 down.
In the case of `COc1ccc([Si](C)(C)[C@@H]2[C@@H](CCO)O[C@]3(C(=O)N(Cc4ccc(NC(C)=O)cc4)c4ccccc43)[C@H]2C)cc1`, the z-score was 3.57 (inactive).
Still for that read-out and setting: the same measure for `CCCCC(=C=CC[C@H](O)c1ccccc1OCCO)C[C@H](O)COCc1ccccc1`: 3.27 (inactive); for `COC(=O)[C@H]1COC(c2ccc(OCCCO)cc2)=N1`: 0.0686 (inactive).
With `CC(C)C[C@@H]1NC(=O)[C@H]2C[C@@H](C(=O)NCCCCCCN(C)C)[C@@H](c3cccc(OCCO)c3)N2C1=O`, the z-score is 0.0124 (inactive).
Take `O=C1O[C@@H](c2ccccc2)[C@@H](c2ccccc2)N2[C@@H](c3ccccc3OCCO)[C@]3(C(=O)Nc4ccc(C#CCCO)cc43)[C@@H](C(=O)O)[C@H]12`: the z-score is -0.465 (inactive).
As for `CC(C)NC(=O)[C@@]1(C)c2ccccc2C(=O)N(Cc2cc(F)cc(C(F)(F)F)c2)[C@H]1c1ccc(CO)cc1`, the z-score is 0.648 (inactive).
On the same count and under the same terms, under `O=C1O[C@@H](c2ccccc2)[C@@H](c2ccccc2)N2[C@@H](c3ccc(OCCO)cc3)[C@]3(C(=O)Nc4ccccc43)[C@@H](C(=O)N3CCN(c4ncccn4)CC3)[C@H]12` stands 0.865 (inactive).
On the same count and under the same terms, under `CCc1cc2c(nc1CC)CCN(CCC(C)=NOC[C@@H](O)[C@H]1O[C@@H]3OC(C)(C)O[C@@H]3[C@H]1O)C2` stands 0.006 (inactive); under `C=CC[C@@H]1C=C[C@H](ON=C(C)CCN2CCc3nc(CC)c(CC)cc3C2)[C@@H](CO)O1`, 3.51 (inactive).
Take `CN(C)CCCNC(=O)[C@@H]1c2ccccc2C(=O)N(Cc2cc(F)cc(C(F)(F)F)c2)[C@H]1c1ccc(CO)cc1`: the z-score is 0.351 (inactive).
`O=C1[C@H]2[C@H]3[C@H](O)[C@H](O)CC(=NOC[C@@H](O)COCc4ccco4)[C@H]3CC[C@H]2C(=O)N1c1cccc(Oc2ccccc2)c1`: the z-score was -0.21 (inactive).
The same measure, in the same setting: the same measure for `CS(=O)(=O)CCOC(=O)C1=CC(CCCO)=CC(c2cccs2)N(Cc2cccc(OC(F)(F)F)c2)C=C1C(=O)OCCS(C)(=O)=O` (stereo unspecified): 4.08 (inactive); for `CC(CCC(=O)OC[C@H]1O[C@H](C#Cc2ccccc2)C=C[C@@H]1Oc1ccc(C)cc1)=NO[C@@H](C)c1cn([C@H](CO)Cc2ccccc2)nn1`: 1.07 (inactive).
The same measure, in the same setting: the same measure for `COc1ccc(O[C@H]2C=C[C@@H](c3ccccc3)O[C@@H]2COC(=O)CCC(C)=NO[C@@H](C)c2cc(-c3c(C)cc(C)cc3C)no2)cc1`: -0.315 (inactive); for `CC(C)[C@@H](OCc1ccccc1)[C@H](C)C=NO[C@H](C)c1cn([C@H](CO)Cc2ccccc2)nn1`: 0.987 (inactive).
In the case of `COc1cccc([C@H]2Oc3ccc(OC)cc3C(=NOC(C)CN3CCCc4nc(C)c(C)cc43)[C@@H]2O)c1` (stereo partly specified), the z-score was 2.71 (inactive).
In the case of `O=C1C[C@@H](O)[C@@H](O)[C@@H]2[C@@H]3C(=O)N(C4CCCCC4)C(=O)[C@@H]3CC[C@H]12`, the z-score was -0.0258 (inactive).
The same measure, in the same setting: the same measure for `COc1ccc([Si](C)(C)[C@H]2[C@H](CC(=O)N3CCC[C@H]3CO)O[C@@]3(C(=O)N(Cc4cccc(N5C(=O)COc6ccccc65)c4)c4ccccc43)[C@@H]2C)cc1`: 7.18 (inactive); for `CC(C)NC(=O)[C@@]1(c2ccc([N+](=O)[O-])cc2)CC(=O)N(CC23CC4CC(CC(C4)C2)C3)[C@@H]1c1ccc(CO)cc1I`: 0.531 (inactive).

(Values after PubChem BioAssay.)
